From ChEMBL document CHEMBL3433997, “St. Jude Leishmania screening dataset” (2016)

target: Hexose transporter 1 (Plasmodium falciparum) (UniProt O97467); assay: ST_JUDE_LEISH: Cytotoxicity at 2uM final concentration against transgenic Leishmania Mexicana promastigotes LmPfHT that are glucose transport deficient and complemented with the Plasmodium falciparum hexose transporter. Activity is measured by DNA content using SYBR green in vitro; type: functional

SMILES | inhibition [%]
Cc1nc(C)c(-c2ccc(Sc3ccc(Cl)cc3)cc2)c(O)c1Br | -1.57
NCC1CCCN1Cc1ccc(-c2ccc(-c3nc4cc(C(F)(F)F)ccc4[nH]3)cc2)cc1 (stereo unspecified) | 1.2
COc1cccc(OC2CCN(C(=O)c3cc(C(C)(C)C)nn3Cc3ccccc3)CC2)c1 | 0.53
COc1cc(NCC(CN)Cc2ccc3c(c2)OCO3)nc2ccccc12 (stereo unspecified) | 3.95
COc1cccc2c(NN=Cc3ccccc3F)ccnc12 | 7.62
CN(Cc1ccccc1)C(=O)CCNS(=O)(=O)c1cc(Br)cnc1N | 3.87
Cc1ccc(-c2noc(=O)n2CC(=O)Nc2ccccc2-c2ccccc2)cc1 | 0.52
O=C(c1ccc([N+](=O)[O-])o1)N1CCC(c2cn(Cc3cccc(F)c3)c3ccccc23)CC1 | 50.9
c1ccc(COc2ccc(COc3ccc(Cn4ccnc4)cc3)cc2)cc1 | 2.15
Oc1cc2ccccc2cc1CNC1CCCCC1 | 1.41
N#CC(c1ccc(Cl)cc1)c1ccc2c(C(F)(F)F)cc(C(F)(F)F)nc2n1 (stereo unspecified) | 2.87
Nc1nc(N)c2nc(C3CC=CCC3)c(N)nc2n1 (stereo unspecified) | 3.81
Cc1cc(C(=O)Nc2ccc(-c3ccccc3)cc2)no1 | 0.53
NC1CCN(Cc2cccc(-c3ccc(-c4nc5cc(C(F)(F)F)ccc5[nH]4)cc3)c2)C1 (stereo unspecified) | 5.22
CC(C)CNC(=O)c1cncc(-c2ccc(CN(C)C3CCN(C)CC3)cc2)c1 | 5.48
COc1ccc2nccc(N3CCC(CCNCc4ccc5c(n4)NC(=O)CO5)CC3)c2c1 | 5.22
CCc1cn(CCOC)c2ccc(C(=O)N[C@@H](Cc3ccccc3)[C@H](O)CNC(C)(C)CCCC(C)C)cc12 | 1.3
Oc1ccccc1N1CCN(c2ccc(-c3nc4ccccc4[nH]3)cn2)CC1 | 1.99
O=C(NCCN1CCCC1)c1cccc(-c2ccc(-c3nc4cc(C(F)(F)F)ccc4[nH]3)cc2)c1 | 0.34
CC(CN1CCN(CC(c2ccc(F)cc2)N2CCN(C)CC2)CC1)C(=O)c1ccc(O)cc1 (stereo unspecified) | 2.35
CN(C)CCOc1cc(NC(=O)c2ccc(-c3ccc(Cl)cc3Cl)cc2)ccc1-c1ccccc1 | 0.95
Fc1ccc(-c2cc(NCCCn3ccnc3)nc(-c3cccnc3)n2)cc1 | 0.82
CCc1c(CCNCCCCCCNCc2ccc3c(c2CC)OCO3)ccc(OC)c1OC | 0.77
SC(=Nc1ccc(Cl)c(Cl)c1)NN=Cc1ccccn1 | 1.69
NC1CCCN(Cc2cccc(-c3ccc(-c4nc5ccccc5[nH]4)s3)c2)C1 (stereo unspecified) | 0.63
O=C(NCC1CC1)C1CCN(C(c2ccc(Cl)cc2)c2ccc(Cl)cc2)CC1 | 1.5

target: Glucose transporter (Leishmania mexicana) (UniProt O61059); assay: ST_JUDE_LEISH: Cytotoxicity at 2uM final concentration against transgenic Leishmania Mexicana promastigotes LmGT2 that are glucose transport deficient and complemented with the L. Mexicana glucose transporter 2. Activity is measured by DNA content using SYBR green in vitro; type: functional

SMILES | inhibition [%]
Cc1ccc2c(N/N=C/c3ccccc3[N+](=O)[O-])cc(C)nc2c1 | 1.01
COc1c(C2=CCN(CCCCNC(=O)c3ccc(-c4ccc(C#N)cc4)cc3)CC2)c(C)cc2c1C(C)(C)CCC2(C)C | 0.96
COc1ccc2ccccc2c1CON1C(=N)N=C(N)NC1(C)C | 1.5
Cc1cc(OCCCN2CCCCC2)ccc1NC(=O)COc1ccc(Cl)cc1C(=O)c1cc(Cl)cc(C#N)c1 | 5.79
COc1ccc2nccc([C@@H](O)CN3CCC(NC(=O)/C=C/c4ccc(F)c5ccccc45)CC3)c2c1 | 5.26
C=CCN(C(=O)c1ccc(Cl)c([N+](=O)[O-])c1)c1nc(-c2ccccc2)cs1 | 7.89
Cc1ccc(O)cc1Nc1ccnc2cc(-c3ccccn3)ccc12 | 3.28
C[C@@H](CC1CCCCC1)NCc1cccc(NS(=O)(=O)c2ccc(O)c(-c3ccno3)c2)c1 | 14.5
Cc1cc(Cl)c(S(=O)(=O)N(C)c2ccccc2)cc1OCC(=O)NC1CCCCC1 | 2.02
N#Cc1ccc(-c2cnc3ccc(NCc4ccc(S(N)(=O)=O)cc4)nn23)cc1 | 0.38
CNC(=O)CNC(=O)COc1cccc2ccccc12 | 2.7
CCc1ccc(C2CCN(CCCCNC(=O)c3ccc(NC(=O)c4ccc(Cl)cc4)cc3)CC2)c(OC(C)=O)c1 | 3.54
CC(C)c1ccc(NC(=O)N[C@H]2CCN(CCCCCNC(=O)/C=C/c3ccc(Cl)c(Cl)c3)C2)cc1 | 2.9
CC(C)[C@@H](NC(=O)NC1CCC(CCN2C3CCC2CC(OC(=O)C(CO)c2ccccc2)C3)CC1)C(O)(c1ccccc1)c1ccccc1 (stereo partly specified) | 4.86
Cc1nc(C)c(-c2ccc(Sc3ccc(Cl)cc3)cc2)c(O)c1Br | -1.9
NCC1CCCN1Cc1ccc(-c2ccc(-c3nc4cc(C(F)(F)F)ccc4[nH]3)cc2)cc1 (stereo unspecified) | 1.46
COc1cccc(OC2CCN(C(=O)c3cc(C(C)(C)C)nn3Cc3ccccc3)CC2)c1 | 1.38
COc1cc(NCC(CN)Cc2ccc3c(c2)OCO3)nc2ccccc12 (stereo unspecified) | 5.88
COc1cccc2c(NN=Cc3ccccc3F)ccnc12 | 2.85
CN(Cc1ccccc1)C(=O)CCNS(=O)(=O)c1cc(Br)cnc1N | 6.07

SMILES | inhibition [%]
Cc1ccc(-c2noc(=O)n2CC(=O)Nc2ccccc2-c2ccccc2)cc1 | -0.17
O=C(c1ccc([N+](=O)[O-])o1)N1CCC(c2cn(Cc3cccc(F)c3)c3ccccc23)CC1 | 10.2
c1ccc(COc2ccc(COc3ccc(Cn4ccnc4)cc3)cc2)cc1 | 1.02
Oc1cc2ccccc2cc1CNC1CCCCC1 | 1.5
N#CC(c1ccc(Cl)cc1)c1ccc2c(C(F)(F)F)cc(C(F)(F)F)nc2n1 (stereo unspecified) | 0.92
Nc1nc(N)c2nc(C3CC=CCC3)c(N)nc2n1 (stereo unspecified) | -0.04
Cc1cc(C(=O)Nc2ccc(-c3ccccc3)cc2)no1 | 0.52
NC1CCN(Cc2cccc(-c3ccc(-c4nc5cc(C(F)(F)F)ccc5[nH]4)cc3)c2)C1 (stereo unspecified) | 2.71
CC(C)CNC(=O)c1cncc(-c2ccc(CN(C)C3CCN(C)CC3)cc2)c1 | 1.87
COc1ccc2nccc(N3CCC(CCNCc4ccc5c(n4)NC(=O)CO5)CC3)c2c1 | -0.63
CCc1cn(CCOC)c2ccc(C(=O)N[C@@H](Cc3ccccc3)[C@H](O)CNC(C)(C)CCCC(C)C)cc12 | 1.51
Oc1ccccc1N1CCN(c2ccc(-c3nc4ccccc4[nH]3)cn2)CC1 | 0.57
O=C(NCCN1CCCC1)c1cccc(-c2ccc(-c3nc4cc(C(F)(F)F)ccc4[nH]3)cc2)c1 | 0.32
CC(CN1CCN(CC(c2ccc(F)cc2)N2CCN(C)CC2)CC1)C(=O)c1ccc(O)cc1 (stereo unspecified) | 2.04
CN(C)CCOc1cc(NC(=O)c2ccc(-c3ccc(Cl)cc3Cl)cc2)ccc1-c1ccccc1 | -0.43
Fc1ccc(-c2cc(NCCCn3ccnc3)nc(-c3cccnc3)n2)cc1 | 2.67
CCc1c(CCNCCCCCCNCc2ccc3c(c2CC)OCO3)ccc(OC)c1OC | 4.01
SC(=Nc1ccc(Cl)c(Cl)c1)NN=Cc1ccccn1 | -1.58
NC1CCCN(Cc2cccc(-c3ccc(-c4nc5ccccc5[nH]4)s3)c2)C1 (stereo unspecified) | 1.78
O=C(NCC1CC1)C1CCN(C(c2ccc(Cl)cc2)c2ccc(Cl)cc2)CC1 | -2.15
